Bioassay records: PubChem BioAssay, Broad Institute
This is a sample that favours compounds with a hit; in the whole collection about 4% have one here.
MITF TRPM1 inh: inhibitors of MITF-driven TRPM1 promoter in melanoma cells; SK-MEL-5 TRPM1 promoter luciferase, 24 h; inhibition, % at 12.5 µM; 330,000 compounds, 0.83% hits;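 active means mean inhibition across replicates of 60% or more, whatever share of single replicates reaches that level; inconclusive means some that reach 60%, reason not given; inactive means mean inhibition across replicates below 60%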
MITF TRPM1 HTS: increases MITF-driven TRPM1 promoter luciferase signal; SK-MEL-5 TRPM1-promoter luciferase, 24 h; % of positive control, neutral wells = 0; activation, % at 12.5 µM; 300,000 compounds, 0.75% hits; AID 588334;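 active means mean activation of at least 80% with every replicate also reaching 80%; inconclusive means mean reaches 80% but some replicate falls short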;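 further: 0% = neutral control wells and 100% = parthenolide positive control wells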
EWS-Fli inh: inhibitors of EWS/Fli oncoprotein transcriptional activity | A673 NR0B1-luciferase reporter, viability-normalised | inhibition, % at 12.6 µM | 350,000 compounds, 0.67% hits;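 active means mean inhibition of at least 50% after viability correction, with every replicate also passing that limit; inconclusive means mean reaches 50% but only one of two replicates passes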;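 further: firefly luciferase signal divided by Alamar Blue viability fluorescence both relative to DMSO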
Wnt act: activators of Wnt/beta-catenin signaling; Wnt/beta-catenin reporter cell assay, activator, plate reader; activation, % at 9.35 µM; 300,000 compounds, 1.2% hits; in the data active means activation above about 30%, passing the limit was not always enough; inconclusive means no clear call, values can overlap the other calls;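 further: 0% = neutral control wells and 100% = positive control wells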
esBAF inh: SWI/SNF esBAF complex inhibition | 350,000 compounds, 2% hits | reporter increase, % at 12.5 µM | AID 602393 | mouse ES cells, Bmi1-luciferase knock-in reporter, 24 h; 100% = twice the neutral-well signal; in the data active means activation above about 40%; inconclusive means no clear call, values can overlap the other calls;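 further: 0% = median of the plate's neutral control wells and 100% = double that signal; a rise in the Bmi1 reporter signal indicates esBAF inhibition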
PAX8 inh HTS: inhibitors of PAX8 transcriptional activity in RMG-I cells; 360,000 compounds, 1.2% hits; RMG-I TPO-luciferase reporter, SteadyGlo, 24 h; AID 652154; inhibition, % at 12.6 µM;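 active means mean replicate inhibition at least 60% with every replicate also reaching 60%; inconclusive means only one of the two criteria is met; inactive means mean below 60% and not all replicates reaching 60%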;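 further: luciferase light reporting Pax8 driven TPO promoter activity; plate controls were median of neutral control wells for no effect and mitoxantrone controls for full effect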
The depositor's hits bear a star; i = inactive; u = inconclusive; x = no result given; ! = not confirmed by another sample.

SMILES | MITF TRPM1 inh | MITF TRPM1 HTS | EWS-Fli inh | Wnt act | esBAF inh | PAX8 inh HTS
CCN(CC)S(=O)(=O)c1ccc(N/N=C/c2ccc(O)cc2O)nc1 | 50 | -51 | x | -6 | x | 72*
Cc1[nH]c2ccccc2c1C(=O)/C=C\c1ccccc1Cl | -21 | 19 | x | x | x | -157
Cc1ccc(CNC(=O)CSc2nc3ccsc3c(=O)n2Cc2ccccn2)cc1 | -8 | 14 | -18 | 34* | 6 | -27
NC(N)=NC(=S)Nc1ccc(Cl)cc1 | -23 | 26 | -45 | 7 | 47* | -61
C=CCOc1ccc(NC(=O)C(=O)NCCCn2ccnc2)cc1 | 3 | -4 | x | x | 2 | x
CO[C@@H]1CN(C)C(=O)c2cc(NC(=O)C3CCC3)ccc2OC[C@@H](C)N(C(=O)c2ccccc2)C[C@H]1C | x | x | -7 | x | 0 | 15
COc1ccc(C(=O)Nc2ccc(CN3C(=O)[C@]4(O[C@H](CC(=O)N5Cc6ccccc6C[C@H]5CO)[C@@H]([Si](C)(C)c5ccc(OC)cc5)[C@@H]4C)c4ccccc43)cc2)cc1 | x | x | -2 | x | x | 92*
O=C(Nc1nc(-c2ccc(Cl)s2)cs1)c1cccs1 | -39 | 41 | x | x | 69* | x
CC(=O)c1ccc(NC(=O)CSc2nc3[nH]c(=O)cc(O)c3s2)cc1 | 6 | -3 | 4 | 0 | -1 | -4
CCOc1ccc2c(c1)C(C)=CC(C)(C)N2S(=O)(=O)c1ccc(F)cc1 | 28 | -24 | 62* | -2 | -2 | 44
CC1(C(=O)N/N=C/c2ccc([N+](=O)[O-])o2)CC1(Br)Br (stereo unspecified) | 74* | -74 | 15 | -3 | x | 9
CCS(=O)(=O)N1CC2(C1)[C@@H](c1ccccc1)[C@H](CO)N2C(=O)C1CCCC1 | x | x | 1 | x | x | 18
COc1ccc(-c2noc(CCCC(=O)O)n2)cc1 | 66* | x | x | x | -78 | x
COCC(=O)N1C[C@@H](C)[C@H](OC)CN(C)C(=O)c2ccc(NC(=O)Nc3ccccc3)cc2OC[C@@H]1C | x | x | -4 | x | x | x
CC(=O)c1c(C)nc(-c2ccccc2)nc1N | -17 | 17 | -37 | 0 | 8 | -18
C=CCOc1ccc2c(OC)c3ccoc3nc2c1OC | -26 | 27 | x | 35* | 48* | -24
Cc1ccc(-c2cc3nc(-c4ccccc4)cc(N)n3n2)cc1 | -61 | 64 | x | 42* | x | -185
CCOc1ccc(C2=CC(=O)C[C@H](c3ccc(OC)cc3)C2)cc1 | x | x | -54 | 12 | 76* | -26
O=[N+]([O-])c1ccc(SNc2ccccc2)c([N+](=O)[O-])c1 | -6 | 11 | 14 | 1 | x | 28
O=C(CSc1nnc(-c2ccc(O)cc2)o1)N1CCOCC1 | -25 | x | x | x | 24 | x
C[C@H]1CN([C@@H](C)CO)C(=O)c2cc(NC(=O)Cc3ccccc3)ccc2O[C@H]1CN(C)C(=O)Nc1ccc2c(c1)OCO2 | x | x | -5 | x | 71* | 5
C[C@H](CO)N1C[C@H](C)[C@@H](CN(C)Cc2ccccc2)Oc2ccc(NC(=O)Nc3ccc(F)cc3)cc2C1=O | x | x | -5 | x | -2 | -27
CCCCNC(=O)O[C@@H]1C[C@H]2CCCC(=O)N3CC[C@@H](C1)[C@@H]23 | -3 | -1 | -5 | -4 | 1 | -3
COc1cccc(-c2ccc(C3[C@@H]4CN(Cc5cccc(F)c5)C[C@H]3N4)cc2)c1 (stereo partly specified) | x | x | -11 | x | x | 75*!
COc1ccccc1C#Cc1ccc([C@@H]2[C@@H](CO)N3CCCCN(C(=O)C4CCCC4)C[C@H]23)cc1 | x | x | 11 | x | x | -11
SMILES | MITF TRPM1 inh | MITF TRPM1 HTS | EWS-Fli inh | Wnt act | esBAF inh | PAX8 inh HTS
CCC(=O)N[C@@H]1CC[C@@H](CC(=O)OC)O[C@@H]1CO | x | x | -1 | x | 2 | -2
COc1ccc2c3c(n(C)c2c1)[C@H](CO)N(C(=O)CN1CCOCC1)CC31CN(C(=O)CC2CC2)C1 | x | x | -12 | x | x | x
O=C(Nc1ccc(S(=O)(=O)N2CCOCC2)cc1)c1ccc2c(c1)OCO2 | -14 | 15 | 4 | 16 | 5 | -4
CCCC(=O)NC(c1ccc(N(C)C)cc1)c1c(O)ccc2ccccc12 (stereo unspecified) | 4 | -3 | x | 2 | x | 9
COC(=O)c1ccc(N2C(=O)CC(N3CCOCC3)C2=O)cc1 (stereo unspecified) | -11 | 12 | x | x | -6 | x
COc1ccc(NC(=O)N[C@H]2CC[C@H](CCNS(=O)(=O)c3ccccc3F)O[C@H]2CO)cc1 | x | x | -6 | x | 0 | 8
C[C@@H]1CN([C@H](C)CO)S(=O)(=O)c2ccc(-c3ccc(C#N)cc3)cc2O[C@H]1CN(C)Cc1ccccn1 | x | x | 53* | x | 3 | 65*
COc1ccc(C(=O)c2c(C(F)(F)F)oc3c2C(=O)c2ccccc2C3=O)cc1 | 105* | -103 | x | x | x | x
Cc1cc2c(=Cc3ccc(N(C)C)cc3)c3ccccc3n2[n+]1C | 101* | -100 | 32 | 7 | x | x
COc1ccc2c3c([nH]c2c1)[C@@H](CO)N(Cc1ccccc1OC)CC31CN(C)C1 | x | x | 7 | x | x | x
Fc1ccccc1/C=N/n1cc(-c2ccccc2)[nH]c1=S | -24 | 28 | 20 | 12 | 54* | -52
CCCNC(=O)N1CCC2(CC1)CN(C(=O)Nc1ccc(F)cc1)[C@H](CO)c1[nH]c3cc(OC)ccc3c12 | x | x | -1 | x | x | x
Cc1ccc2c(c1)COc1c3ccc(C(=O)N[C@@H](CO)C(C)C)cc3nn1-2 | -113 | 114* | -198 | 34* | 73* | -176
O=C(c1ccccc1)N(C(=O)c1ccccc1)c1ncnc2c1C(c1ccccc1)c1c(ccc3ccccc13)O2 (stereo unspecified) | 8 | -7 | 20 | -10 | -5 | 72*
O=C(Nc1cccc(F)c1)Nc1ccc(Cl)cn1 | -67 | 74 | -104 | 14 | 32 | -29
O=C(N=Nc1c(O)n(Cc2ccccc2)c2ccccc12)c1cc2ccccc2cc1O | -85 | 89* | -11 | -1 | x | -13
COC(=O)CSc1ncccc1-c1nc2ccccc2[nH]1 | -9 | 11 | x | x | -4 | x
